Experimental data as given in the supplement of paper PMC9433436.
± gives the standard deviation of the averaged measurements. Whole data set: some 4,100 sequences, median “relative kcat/Km (krel) vs genomic leader AAAGAU” near 1.7, cut for the highest 2% near 6.5. For the sample, the highest values were picked, then their nearest neighbours and some sequences at random.

Molecular target: T1, E. coli RNase P holoenzyme (M1 P RNA + rnpA protein) (UniProt P0A7Y8)
T1 sequence: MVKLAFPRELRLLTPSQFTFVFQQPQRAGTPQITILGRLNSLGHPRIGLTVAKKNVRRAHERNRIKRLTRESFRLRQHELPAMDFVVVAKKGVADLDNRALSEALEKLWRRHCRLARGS
Assay: relative kcat/Km (krel) vs genomic leader AAAGAU (relative (reference leader = 1)); higher = faster RNase P cleavage
Protocol: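 HTS-Kin: a pool of ptRNA-Met (21C construct) with all 4096 combinations of 5' leader nucleotides N(-6) to N(-1) was processed in vitro by E. coli RNase P (P RNA + rnpA/C5 protein) under multiple-turnover conditions at 37 C, pH 8, 17.5 mM MgCl2. Residual substrate was Illumina-sequenced at several fractions reacted, and relative kcat/Km (krel) was computed by internal competition kinetics, calibrated to the genomic leader (AAAGAU = 1). The listed hexamer is the varied N(-6)..N(-1) leader (DNA letters), and it sits between a fixed 5' stem-loop flank (GCAUGCACGAAAGUGCGUGCUAUGAA) and the mature tRNA-Met starting GGCUACGUAGCUCAGUUGG. Two technical replicates are averaged.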

[1] = fraction of substrate reacted: ~9-10% (9.79% repeat 1, 9.1% repeat 2)
[2] = fraction of substrate reacted: ~13-16% (15.68% repeat 1, 13.17% repeat 2)
[3] = fraction of substrate reacted: ~26-29% (28.66% repeat 1, 26.4% repeat 2)

Sequence | relative kcat/Km [1] | relative kcat/Km [2] | relative kcat/Km [3]
AATTAT | 3.11 ± 0.81 | 4.75 ± 0.82 | 5.76 ± 2.3
AAATCT | 1.86 ± 0.61 | 2.09 ± 0.095 | 2.8 ± 0.68
TGGGGT | – | – | 1.83 ± 0.45
TATTGT | 0.735 ± 0.4 | – | –
ACCGAA | 3.81 ± 1.6 | 4.31 ± 1 | 6.81 ± 3
GGCGCT | 1.32 ± 0.23 | 0.701 ± 0.31 | 1.43 ± 0.38
TGGTAG | – | – | 0.538 ± 0.38
CAAGCT | 1.48 ± 1.3 | 0.905 ± 0.4 | 1.37 ± 0.37
TGCGAG | – | 0.318 ± 0.22 | 1.39 ± 0.28
TTAATA | 1.94 ± 0.59 | 2.09 ± 0.08 | 2.85 ± 1
TGCTCT | 0.944 ± 0.33 | 1.02 ± 0.37 | 1.5 ± 0.59
GCGAGA | 1.04 ± 0.47 | – | 1.63 ± 0.017
ATCGCG | 2.62 ± 1.1 | 1.7 ± 0.89 | 3.07 ± 0.91
AGCTAC | 1.27 ± 0.29 | 3.3102 ± 0.0027 | 4.78 ± 1.9
CAGTAC | 3.68 ± 1.6 | 4.92 ± 0.95 | 6.37 ± 2.2
CCGCGC | 2.23 ± 0.85 | 1.53 ± 0.98 | 1.76 ± 0.15
GTCTCC | 4.62 ± 1.7 | 6.15 ± 0.65 | 8.17 ± 3.2
GTCCCT | 2.62 ± 0.56 | 3.61 ± 0.74 | 5.58 ± 2.5
AAGAAT | 2.06 ± 0.33 | 1.89 ± 0.36 | 3.17 ± 1.4
AATGTT | 0.792 ± 0.16 | 0.821 ± 0.55 | 1.29 ± 0.62
ATGCTG | – | – | 0.658 ± 0.54
CATTAT | 4.62 ± 1.6 | 6.32 ± 1.1 | 8.59 ± 3.6
TAAGGT | – | – | 3.06 ± 1.8
GACGGA | – | 1.21 ± 1.1 | 0.922 ± 0.64
TCCTAC | 4.6 ± 1.6 | 5.74 ± 0.95 | 9.69 ± 4.1
CAGGGA | – | 0.949 ± 0.58 | 1.06 ± 1

Sequence | relative kcat/Km [1] | relative kcat/Km [2] | relative kcat/Km [3]
TTTTAG | 3.3 ± 2.5 | 2.5 ± 0.78 | 4.51 ± 1.2
CCTTTA | 1.51 ± 0.63 | 1.47 ± 0.27 | 2.25 ± 0.99
TGTATC | 1.92 ± 0.29 | 2.43 ± 0.36 | 4 ± 1.6
ATTCTA | 2.57 ± 2.1 | 2.17 ± 0.23 | 2.44 ± 0.73
ATCTCT | 3.47 ± 1.2 | 4.36 ± 0.18 | 6.18 ± 2.7
TACGAC | 3.699 ± 0.0078 | 5.54 ± 1.6 | 7.61 ± 3.2
CACTCC | 3.12 ± 2.1 | 3.9 ± 0.2 | 5.21 ± 1.3
ATCCAC | 4.03 ± 1.7 | 4.47 ± 0.19 | 6.76 ± 2.2
CCGTAC | 3.58 ± 1 | 4.22 ± 0.54 | 5.69 ± 2.3
GAGCAA | 1.98 ± 0.29 | 2.27 ± 0.026 | 2.57 ± 0.78
CCACAC | 1.98 ± 0.78 | 2.63 ± 0.9 | 3.97 ± 1.5
TACTAT | 4.15 ± 0.89 | 6.07 ± 1.3 | 9 ± 3.9
AGAAAC | 3.18 ± 0.43 | 2.7 ± 0.75 | 3.84 ± 1.5
GGATAC | 1.9 ± 1.2 | 1.76 ± 0.55 | 3.05 ± 0.7
GTCAAA | 4.62 ± 1.6 | 5.99 ± 1.9 | 8.75 ± 3.3
ATTCCT | 1.97 ± 0.65 | 2.19 ± 0.27 | 2.93 ± 1.1
GCCCAT | 3.07 ± 2.2 | 3.36 ± 0.14 | 5.4 ± 1.5
CACTAA | 4.69 ± 2 | 6.03 ± 0.39 | 7.49 ± 2.5
ACCTCA | 3.35 ± 1.8 | 3.24 ± 0.27 | 4 ± 1.2
GATCAT | 2.26 ± 0.96 | 3.62 ± 0.21 | 5.17 ± 1.7
CTACGT | 0.396 ± 0.012 | 0.978 ± 0.12 | 1.13 ± 1.1
GTATAG | – | 1.79 ± 0.37 | 3.69 ± 0.99
TCCATA | 4.06 ± 1.5 | 4.66 ± 0.32 | 6.71 ± 2.6
GATTGG | – | – | 0.409 ± 0.2
CTCAGC | 4.51 ± 1.9 | 5.37 ± 1.6 | 7.11 ± 2.5
CTCTTG | 2.31 ± 1.9 | 1.64 ± 0.35 | 3.11 ± 0.5
